Experimental findings from ChEMBL document CHEMBL4513216, “Probing the Open Global Health Chemical Diversity Library for Multistage-Active Starting Points for Next-Generation Antimalarials” (ACS Infect Dis, 2020) are described below.

Molecules are shown by their SMILES. The campaign covered roughly 69,000 compounds. About 8,600 (12%) showed an effect of 50% or more. What follows is part of a selection rich in strong results, with near analogues and random picks from the rest.

The experiment concerns Plasmodium berghei. Briefly: Screen against P. berghei liver stage (PbLuc), transformed with Luciferase, at 10uM. Format: functional, HepG2. Particulars: tested at 10 uM.
Regarding `Cc1ccc(C)c(-n2ncc(C(=O)N(C)CCc3ccccn3)c2N)c1`, the INHIBITION is -3.33%.
With `Cn1cc(CN2CCC3(CC2)NC(=O)CC3c2ccncc2)cn1` (configuration not stated) the figure was 14.6%; with `COCCN(C)CC(=O)N1C[C@@H]2CC[C@H]1CN(C(=O)c1ccncc1)C2`, 8.57%; with `CSc1cccc(CN2CCC(CCC(=O)Nc3ccccc3)CC2)c1`, 47.7%.
The figure for `Cc1nc(C2CCCN2Cc2cc(=O)n(C)c(=O)n2C)no1` (configuration not stated) is 15.3%; for `Cc1ccccc1S(=O)(=O)N1CCC(c2[nH]ncc2C)C1` (configuration not stated) it is 11.1%.
The figure for `CC(Cn1ccnc1)NC(=O)N(C)Cc1ccco1` (configuration not stated) is 81%; for `O=C(c1cccnc1)N1CCC2(CNS(=O)(=O)c3cnccc3O2)C1` (configuration not stated) it is 37.5%; for `CC(=O)N1[C@@H](C(=O)NCC2CC2)C[C@@H]2CN(Cc3nccs3)C[C@@H]21` it is 39.5%.
Turning to `Cc1cccc(OCC(O)CN2CCN(c3nccs3)CC2)c1` (configuration not stated), the INHIBITION was determined as 77.4%.
With `CC1CN(CC(=O)Nc2cccnc2)CCN1c1nccs1` (configuration not stated) the figure was 52.7%.
The figure for `O=c1c2cn[nH]c2nc(SCCN2CCCC2)n1-c1ccccc1` is 17.7%; for `COCC1CN(C(=O)Cc2cccs2)Cc2nnn(C)c21` (configuration not stated) it is 26.3%; for `CC(CNCc1ccc2c(c1)n(C)c(=O)n2C)Oc1ccccn1` (configuration not stated) it is -8.51%.
With `CN(C)c1cccc(CNC(=O)Nc2cc(C#N)ccc2Cl)n1` the figure was 15.8%.
Turning to `CC(C)(C)c1cc(CN2C[C@H]3CC[C@@H](C2)N(Cc2ccccn2)C3)n[nH]1`, the INHIBITION worked out at 33.3%.
With `COCC(=O)N1CCC(Nc2ccnc3ccc(Cl)cc23)CC1` the figure was -56.3%.
The figure for `CCc1c(O)nc(SCC(=O)N(CC)CC)n(C(C)CC)c1=O` (configuration not stated) is 29%; for `Oc1cccc(CNC2CCN(CCc3ccncc3)CC2)c1` it is 4.48%; for `CCn1nnc2c1C(COCC(=O)N(C)C)CN(Cc1ccco1)C2` (configuration not stated) it is -3.26%.
On to `Cc1noc(C)c1C(=O)NCc1ccc(N2CCCCCC2)nc1`, for which the INHIBITION amounted to 25.6%.
Regarding `CC(C)c1cc(C(=O)NCC2CCCN(c3ncccn3)C2)n(C)n1` (configuration not stated), the INHIBITION came out at 70%.
The figure for `CN(C)C(=O)c1cncnc1-c1ccc(CNC(=O)C2CCCO2)cc1` (configuration not stated) is 4.615%; for `O=C1OC2(CCNCC2)CN1CC(=O)N1CCCC1c1ccco1` (configuration not stated) it is 16.8%; for `Cc1cc(NC(=O)COC(=O)c2ccc(F)cc2Br)n(C)n1` it is 34.1%.
Take `COCC(=O)N1CCC(c2nc3ccc(-c4ccncc4)cn3n2)CC1`: the INHIBITION is 53.4%.
Take `CCn1ncc2c1CN(C(=O)c1cscn1)CC2COC` (configuration not stated): the INHIBITION was 45.1%.
With `Cc1cc(C[C@@H]2COC[C@H]2NCc2ccc(Cl)c(Cl)c2)on1` the figure was 50.8%; with `CS(=O)(=O)N1CCCC12CCCN(S(=O)(=O)c1cccc(F)c1)C2` (configuration not stated), -2.35%.
The figure for `CCN(CC)C(=O)Cc1csc(C(C)C)n1` is -4.4%; for `COCCOc1ncccc1C(=O)N1CCCC1Cn1cc(C)cn1` (configuration not stated) it is 15.5%; for `Cn1nnc2c1C(COCC1CC1)CN(Cc1ccoc1)C2` (configuration not stated) it is 42.3%.
For `COC(=O)c1ccccc1C(=O)N(CCN(C)C)Cc1sccc1C`, the INHIBITION was 8.03%.
With `Cc1ncsc1-c1nnc(C2CCN(Cc3ccccc3)CC2)o1` the figure was 27.8%; with `COCCN(C)[C@@H]1c2ccccc2C2(CCNCC2)[C@H]1O`, 15.12%.
The figure for `CN1CCCC(CCC(=O)N2CCc3sc(C(=O)N(C)C)cc3C2)C1` (configuration not stated) is 73.6%.
The figure for `Cn1c(CN2CCOC(CNc3cccnn3)C2)nnc1C1CC1` (configuration not stated) is -16%; for `Cn1cc(NC(=O)C2CC(c3ccccc3)C2)ccc1=O` (configuration not stated) it is -5.1%; for `O=S(=O)(c1ccc(Cl)s1)N1CCCC(c2ncc[nH]2)C1` (configuration not stated) it is 50.4%.
In the case of `CC(C)[C@@H]1CN(C(=O)C2(c3ccccc3)CC2)C[C@H]1C(=O)O`, the INHIBITION was 50.1%.
The figure for `CCN(C)c1ncnc2c1CCN(C(=O)N(C)C)CC2` is -64.7%.
With `Cc1cnn(C2CN(CC(O)COCc3ccc4c(c3)OCO4)C2)c1` (configuration not stated) the figure was 32.3%.
The figure for `Cn1cc(N2C(=O)CC[C@@H]3[C@H]2CCN3Cc2nccs2)cn1` is 22.4%.
With `c1csc(-c2noc(CNCCn3cccn3)n2)c1`, the INHIBITION turned out to be 18.2%.
With `O=C(C1CCC1)N1C[C@@H]2CN(c3ccccc3)C(=O)[C@@H]2C1` the figure was 46.9%.
With `c1ccc2c(N3CCCC3Cn3cccn3)ncnc2c1` (configuration not stated) the figure was 76.9%.
The figure for `O=C(CCCc1ccccc1)Nc1cnc(N2CCOCC2)nc1` is -33.3%.
On to `CC(C)C(NC(=O)NCCNc1ccccn1)c1cccs1` (configuration not stated), for which the INHIBITION stood at 50.4%.
With `Cn1nccc1-c1cccc(CC2CCN(S(C)(=O)=O)C2)n1` (configuration not stated) the figure was 12.905%; with `CC(C)CN(C(=O)Nc1cccc(C(=O)N(C)C)c1)C1CC1`, 38.5%; with `Cc1ccc(CN2CCOC3(COCCN(S(C)(=O)=O)C3)C2)s1` (configuration not stated), 11.4%.
The figure for `O=C1NC(c2cnc(C3CCC3)s2)Nc2ncccc21` (configuration not stated) is -44.2%; for `CCc1ccc(NS(=O)(=O)C=c2[nH]c(=O)n3cccc3c2=O)cc1` it is -101%; for `CCOC(=O)C1CC2(CCOCC2)N2CCC(=O)N12` (configuration not stated) it is 20.7%.
With `c1ccc(-c2nc(CN3CCOC(Cn4cncn4)C3)cs2)cc1` (configuration not stated) the figure was 18.2%; with `O=C1[C@@H]2CCN(Cc3ccc(F)cc3)C[C@@H]2OCCN1c1cccnc1`, 24.9%.
Consider `Cc1noc([C@H]2C[C@H]3CN(C(=O)C4CCOCC4)CC[C@@H]3O2)n1`, for which the INHIBITION is on record as 59%.
As for `O=C(CCOc1ccccc1F)N1CCCC1Cn1cccn1` (configuration not stated), the INHIBITION is given as 29.2%.
The figure for `CC(C)(C)S(=O)(=O)c1ccc(N2CCC(n3cccn3)CC2)cn1` is -8.66%; for `CC(C)Cc1cc(C(=O)NCC(O)CN2CCCCCC2)on1` (configuration not stated) it is -8.47%.
The figure for `Cc1cc(C)n(CC(C)CNC(=O)[C@@H](C)NC(=O)OC(C)(C)C)n1` (some centres not stated) is -45.8%; for `CN(C)CCO[C@H]1CN(CC2CC2)[C@@H]2CCCO[C@H]12` it is 25.8%.
The figure for `O=c1[nH]c2ncccc2n1C1CCNCC1` is -6.18%; for `CSc1ncnc(NCc2ccco2)c1C#N` it is 9%; for `CCN1CCN(C(=O)COCc2cccc(OC)c2)CC1` it is -28.675%.
Turning to `Cc1cncnc1C1CCN(CC(N)=O)CC1`, the INHIBITION is -16.9%.
Take `CC1=NN(CC(=O)N2CC[C@@H]3[C@@H](CCC(=O)N3CC(C)C)C2)CC1`: the INHIBITION came to 56.7%.
With `COCCN(C(=O)c1cnccn1)c1nc2c(s1)CCc1c-2cnn1C` the figure was 11.1%; with `Cc1cnn(C2CN(Cc3nc4cc(Cl)ccc4n3C)C2)c1`, -10.6%.
With `CC1CCN(C(=O)[C@@H]2C[C@@H]3CCN(CC4CCOCC4)C[C@@H]3O2)CC1` the figure was -24.9%; with `CNS(=O)(=O)CCNC(=O)[C@@]12CNC[C@@H]1CN(C1CCCC1)C2`, 28.7%.
With `NCCN1CCC(c2nnc(Cn3ccnc3)n2C2CC2)CC1` the figure was 62.3%.
